Measured values as given in PubChem BioAssay (NCI).
The panel holds about 83,000 compounds, 20% with a hit somewhere; the sample as a whole holds those more often.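 Testing used 96-well plates and a 48-hour single-concentration exposure. Example: -40 means 40% of the starting cells died.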 Calls of active or inactive are those of the source. The calls were made as follows: active = growth percent below 10; inactive = the rest.

Assays:
Test in all cases: NCI-60 one-dose screen, 48 h (100 = growth as untreated, 0 = no growth, -100 = all killed)
Details in all cases: 10 µM unless noted
NCI-H23 lung = test system: NCI-H23 lung
NCI-H226 lung = test system: NCI-H226 lung
NCI-H322M lung = test system: NCI-H322M lung
HOP-62 NSCLC = test system: HOP-62 NSCLC
NCI-H460 lung = test system: NCI-H460 lung
HOP-92 NSCLC = test system: HOP-92 NSCLC
NCI-H522 lung = test system: NCI-H522 lung
A549/ATCC NSCLC = test system: A549/ATCC NSCLC
786-0 renal = test system: 786-0 renal
COLO 205 colon = test system: COLO 205 colon

Measured: growth

COc1ccc2c(c1)N(CCO)C1=C(C(=O)OC1)C2c1cccc(Br)c1 (stereo not given)
inactive: NCI-H23 lung 29.2% | NCI-H322M lung 29% | HOP-62 NSCLC 29.4% | HOP-92 NSCLC 42.7% | A549/ATCC NSCLC 16.4% | 786-0 renal 21.4%
active: NCI-H226 lung -5.22% | NCI-H460 lung 2.07% | NCI-H522 lung -19.2% | COLO 205 colon -47.2%

O=C(Nc1ccccc1)C(CCCCN1C(=O)c2ccccc2C1=O)N1C(=O)c2ccccc2C1=O (stereo not given)
inactive: NCI-H23 lung 107% | NCI-H226 lung 95.3% | NCI-H322M lung 98% | HOP-62 NSCLC 109% | NCI-H460 lung 109% | HOP-92 NSCLC 76.8% | NCI-H522 lung 94.6% | A549/ATCC NSCLC 97.8% | 786-0 renal 99.6% | COLO 205 colon 118%

CC(C)[C@H](CN)NC[C@H](C)NS(=O)(=O)c1ccc(C(C)(C)C)cc1
inactive: NCI-H23 lung 97% | NCI-H226 lung 74.2% | NCI-H322M lung 101% | HOP-62 NSCLC 94.6% | NCI-H460 lung 100% | HOP-92 NSCLC 71.9% | NCI-H522 lung 96.2% | A549/ATCC NSCLC 98.7% | 786-0 renal 90.3% | COLO 205 colon 105%

CSCCC1NC(=O)C(C(C)=Nc2ccccc2)=C1O (stereo not given)
inactive: NCI-H23 lung 105% | NCI-H226 lung 112% | NCI-H322M lung 102% | HOP-62 NSCLC 107% | NCI-H460 lung 114% | HOP-92 NSCLC 108% | NCI-H522 lung 116% | A549/ATCC NSCLC 101% | 786-0 renal 98.9% | COLO 205 colon 105%

N#CC1=C(N)Oc2nc[nH]c(=O)c2C1c1cccs1 (stereo not given)
inactive: NCI-H23 lung 110% | NCI-H226 lung 89% | NCI-H322M lung 105% | HOP-62 NSCLC 105% | NCI-H460 lung 106% | HOP-92 NSCLC 102% | NCI-H522 lung 97.6% | A549/ATCC NSCLC 95.7% | 786-0 renal 103% | COLO 205 colon 106%

COc1ccc(C2CC(c3ccc(Nc4ccnc5cc(Cl)ccc45)cc3)=NN2c2ccccc2)cc1 (stereo not given)
inactive: NCI-H23 lung 97.7% | NCI-H226 lung 102% | NCI-H322M lung 100% | HOP-62 NSCLC 106% | NCI-H460 lung 85.6% | HOP-92 NSCLC 68.5% | NCI-H522 lung 90.6% | A549/ATCC NSCLC 85.8% | 786-0 renal 100% | COLO 205 colon 86.5%

CCCc1n(Cc2ccc3ccccc3c2)c2ccccc2[n+]1Cc1ccc2ccccc2c1
active: NCI-H23 lung -12.9% | NCI-H226 lung -4.44% | NCI-H322M lung 4.72% | HOP-62 NSCLC -55.4% | NCI-H460 lung -76.1% | HOP-92 NSCLC -48.1% | NCI-H522 lung -60.2% | A549/ATCC NSCLC -19.4% | 786-0 renal -85.2% | COLO 205 colon -77%

COc1ccc2[nH]c(O)c(/C=c3/ccc4c(c3)N=C(c3ccc(F)cc3)N=4)c2c1
active: HOP-92 NSCLC 4.86% | 786-0 renal -30.1%
inactive: NCI-H23 lung 71.7% | NCI-H226 lung 85.4% | NCI-H322M lung 49.4% | HOP-62 NSCLC 34.2% | NCI-H460 lung 36.9% | NCI-H522 lung 81% | A549/ATCC NSCLC 37.6% | COLO 205 colon 72.9%

O=C1C2=C(C(=O)c3c(O)ccc(O)c31)N(c1ccc(N3CCOCC3)nc1)Cc1ccccc1O2
active: NCI-H23 lung -33.8% | NCI-H226 lung 0% | NCI-H322M lung -14.6% | HOP-62 NSCLC -13% | NCI-H460 lung -32.6% | HOP-92 NSCLC -66.1% | NCI-H522 lung -47.3% | A549/ATCC NSCLC -23.2% | 786-0 renal -83.7% | COLO 205 colon -67.5%

CCOC(CN1CCN(CC(C)C(=O)c2ccccc2)CC1)c1ccccc1 (stereo not given)
inactive: NCI-H23 lung 112% | NCI-H226 lung 91.2% | NCI-H322M lung 95.5% | HOP-62 NSCLC 104% | NCI-H460 lung 99.7% | HOP-92 NSCLC 97.5% | NCI-H522 lung 73.9% | A549/ATCC NSCLC 96.5% | 786-0 renal 106% | COLO 205 colon 107%

CCCCCCCCCCCCCCCCOc1ccc(S(=O)(=O)N(C)C)cc1[N+](=O)[O-]
inactive: NCI-H23 lung 97.4% | NCI-H226 lung 104% | NCI-H322M lung 103% | HOP-62 NSCLC 49.2% | NCI-H460 lung 118% | HOP-92 NSCLC 46.2% | NCI-H522 lung 94.5% | A549/ATCC NSCLC 98.7% | 786-0 renal 67.3% | COLO 205 colon 114%

O=c1cc(-c2ccc3c(c2)OCCO3)oc2cc(Cl)ccc12
inactive: NCI-H23 lung 61% | A549/ATCC NSCLC 11.2% | COLO 205 colon 40.7%
active: NCI-H226 lung -12.9% | NCI-H322M lung -6.58% | HOP-62 NSCLC 1.84% | NCI-H460 lung -57.9% | HOP-92 NSCLC -8.2% | NCI-H522 lung -12.7% | 786-0 renal -42.8%

CCCC(CCC)NCC(O)c1cc(-c2ccc(C(F)(F)F)cc2)nc(C(F)(F)F)c1 (stereo not given)
active: NCI-H23 lung -59.4% | NCI-H226 lung -69.5% | NCI-H322M lung 0.686% | HOP-62 NSCLC -64.8% | NCI-H460 lung -60.1% | HOP-92 NSCLC -71.5% | NCI-H522 lung -77.5% | A549/ATCC NSCLC -59.6% | 786-0 renal -61.5% | COLO 205 colon -83.5%

O=C(O)c1ccccc1N=Cc1ccccc1
inactive: NCI-H23 lung 98% | NCI-H226 lung 132% | NCI-H322M lung 120% | HOP-62 NSCLC 100% | NCI-H460 lung 106% | HOP-92 NSCLC 90.2% | NCI-H522 lung 101% | A549/ATCC NSCLC 102% | 786-0 renal 104% | COLO 205 colon 105%

Clc1cn2cc(-c3ccc(Cl)c(Cl)c3Cl)nc2s1
inactive: NCI-H23 lung 92.7% | NCI-H226 lung 90.1% | NCI-H322M lung 91.9% | HOP-62 NSCLC 86.7% | NCI-H460 lung 109% | HOP-92 NSCLC 85.8% | NCI-H522 lung 91.4% | A549/ATCC NSCLC 103% | 786-0 renal 99.9% | COLO 205 colon 106%

N#Cc1nc(-c2ccc(Cl)cc2)cc(-c2ccc(Nc3nc(N4CCCCC4)nc(N4CCCCC4)n3)cc2)c1N
inactive: NCI-H23 lung 92.1% | NCI-H226 lung 71.2% | NCI-H322M lung 109% | HOP-62 NSCLC 94.8% | NCI-H460 lung 104% | HOP-92 NSCLC 101% | NCI-H522 lung 96.9% | A549/ATCC NSCLC 106% | 786-0 renal 103% | COLO 205 colon 113%

COc1ccc(C(=O)C(C#N)c2cc(OC)c(OC)c(OC)c2)cc1 (stereo not given)
inactive: NCI-H23 lung 113% | NCI-H226 lung 99.4% | NCI-H322M lung 105% | HOP-62 NSCLC 109% | NCI-H460 lung 107% | HOP-92 NSCLC 83.6% | NCI-H522 lung 85.2% | A549/ATCC NSCLC 98.1% | 786-0 renal 97.6% | COLO 205 colon 106%

Cn1c(=O)c2[nH]c(Cc3ccc4c(c3)OCO4)nc2n(C)c1=O
inactive: NCI-H23 lung 99.8% | NCI-H226 lung 99.4% | NCI-H322M lung 109% | HOP-62 NSCLC 101% | NCI-H460 lung 102% | HOP-92 NSCLC 71.4% | NCI-H522 lung 103% | A549/ATCC NSCLC 97% | 786-0 renal 111% | COLO 205 colon 109%

COc1cccc2nc(Nc3cccc(NC(=O)c4cc(N5CCOCC5)cc(C(F)(F)F)c4)c3)ccc12
inactive: NCI-H23 lung 78.4% | NCI-H226 lung 47.8% | NCI-H322M lung 68.6% | HOP-62 NSCLC 78.6% | NCI-H460 lung 49.2% | HOP-92 NSCLC 47.9% | NCI-H522 lung 81.3% | A549/ATCC NSCLC 37.3% | 786-0 renal 65.8% | COLO 205 colon 62.5%

CCOC(=O)Nc1ccc2nc(-c3cscn3)[nH]c2c1
inactive: NCI-H23 lung 71.6% | NCI-H226 lung 63.5% | NCI-H322M lung 63.1% | HOP-62 NSCLC 54.1% | NCI-H460 lung 21.7% | HOP-92 NSCLC 114% | NCI-H522 lung 43.7% | A549/ATCC NSCLC 45% | 786-0 renal 67.7% | COLO 205 colon 29%

CCCCNCC(O)c1cc(-c2ccc(C(F)(F)F)cc2)nc(-c2ccc(C(F)(F)F)cc2)c1 (stereo not given)
active: NCI-H23 lung -63.9% | NCI-H226 lung -76.2% | NCI-H322M lung -74.3% | HOP-62 NSCLC -90.5% | NCI-H460 lung -76.7% | HOP-92 NSCLC -86% | NCI-H522 lung -79% | A549/ATCC NSCLC -83.5% | 786-0 renal -78.7% | COLO 205 colon -87.2%

Clc1ccc(-c2nc(Br)cn3ccnc23)cc1
inactive: NCI-H23 lung 85.5% | NCI-H226 lung 74.6% | NCI-H322M lung 93% | HOP-62 NSCLC 84.3% | NCI-H460 lung 91.5% | HOP-92 NSCLC 53.6% | NCI-H522 lung 84.6% | A549/ATCC NSCLC 104% | 786-0 renal 97.7% | COLO 205 colon 94.5%

COc1ccc(C2CC(c3cccc(Nc4ccnc5cc(Cl)ccc45)c3)=NN2c2ccccc2)cc1 (stereo not given)
inactive: NCI-H23 lung 80% | NCI-H226 lung 89% | NCI-H322M lung 75% | HOP-62 NSCLC 60% | NCI-H460 lung 43.7% | HOP-92 NSCLC 57.8% | NCI-H522 lung 54.4% | A549/ATCC NSCLC 52.1% | 786-0 renal 91.8% | COLO 205 colon 80.4%

Nc1nc(N)c2cc(Sc3ccc(Cl)cc3)ccc2n1
inactive: NCI-H23 lung 33.6% | NCI-H226 lung 48.9% | NCI-H322M lung 27.7% | HOP-62 NSCLC 53.1% | NCI-H460 lung 13.4% | NCI-H522 lung 21% | A549/ATCC NSCLC 15.2% | 786-0 renal 28%
active: HOP-92 NSCLC 6.59% | COLO 205 colon -45.6%

CN(C)CCOc1nc2c3cccnc3cc(-c3cccc(Cl)c3)c2c2ncccc12
inactive: NCI-H23 lung 31.2% | NCI-H226 lung 40.5% | NCI-H322M lung 44.9% | HOP-62 NSCLC 44.4% | HOP-92 NSCLC 42.7% | NCI-H522 lung 34.1% | A549/ATCC NSCLC 22% | 786-0 renal 21.8%
active: NCI-H460 lung -49.8% | COLO 205 colon -65.4%

COc1cc2c(cc1C)NC(=O)/C2=C\c1c[nH]c2ccccc12
inactive: NCI-H23 lung 79.9% | NCI-H226 lung 84% | NCI-H322M lung 65.8% | HOP-62 NSCLC 75.2% | NCI-H460 lung 40.6% | HOP-92 NSCLC 50.1% | NCI-H522 lung 54.7% | A549/ATCC NSCLC 52.5% | 786-0 renal 65.4% | COLO 205 colon 91.1%

Cc1ccc(NC(=O)c2nc(S(C)(=O)=O)oc2-c2ccc(F)cc2)cc1Nc1ccc2ncn(C)c(=O)c2c1
inactive: NCI-H23 lung 60.4% | NCI-H226 lung 85.2% | NCI-H322M lung 108% | HOP-62 NSCLC 100% | NCI-H460 lung 83.6% | HOP-92 NSCLC 108% | A549/ATCC NSCLC 102% | 786-0 renal 78.8%
active: NCI-H522 lung -7.9% | COLO 205 colon -8.69%
